# Test results taken from PubChem BioAssay AID651658 (Broad Institute, 2012).
# Among all 340,000 compounds or so, about 5,100 (1.5%) were called active. For the sample, actives were picked, then their nearest neighbours and some compounds at random. A number with no mark means an inactive call.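 Rule for the calls: active = mean Tm shift, scaled 0 neutral to 100 positive control, at about 1.3% or above, every replicate too (limit read from the data); inconclusive = no clear call, values can overlap the other calls; inactive = the rest.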
# Biological target: Fibroblast growth factor 22 (Homo sapiens) (UniProt Q9HCT0)
# Experiment: FGF22 ligand-induced thermal stabilization – biophysical, thermal shift, single point, FGF22 synaptogenesis inhibitor project, primary screen (AID 651658)
# Details: recombinant FGF22 thermal shift, SYPRO orange fluorescence; at 9.99 µM; hits give high values; percent of sucrose octasulfate shift, DMSO zero
# Fibroblast growth factor 22 (Homo sapiens), sequence (Q9HCT0 whole entry, looked up): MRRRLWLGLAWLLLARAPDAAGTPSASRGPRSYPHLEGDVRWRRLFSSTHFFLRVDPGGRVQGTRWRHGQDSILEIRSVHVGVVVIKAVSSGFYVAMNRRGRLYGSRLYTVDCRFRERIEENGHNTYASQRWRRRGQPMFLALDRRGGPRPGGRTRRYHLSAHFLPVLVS
row,Structure (SMILES),"activity (Tm shift, normalised)"
1,CCCNC(=O)Nc1ccc2c(c1)OC[C@@H](C)N(CCC)C[C@H](C)[C@@H](OC)CN(C)C2=O,0.109%
2,C[C@H]1CN([C@@H](C)CO)C(=O)Cc2cc(NC(=O)Cc3cn(C)c4ccccc34)ccc2O[C@@H]1CN(C)Cc1ccccc1,1.38% (active)
3,O=[N+]([O-])c1ccc2oc(-c3cccc(O)c3)nc2c1,43.2% (active)
4,C[C@H]1CN([C@@H](C)CO)S(=O)(=O)c2ccc(-c3cccnc3)cc2O[C@H]1CN(C)C(=O)C1CCCCC1,0.041%
5,CCC(=O)N1[C@@H](CO)[C@@H](c2ccc(C3=CCCC3)cc2)C12CN(C(=O)COC)C2,0.109%
6,O=C(CN1C(=O)NC2(CCCCCC2)C1=O)NCc1ccc(F)cc1,0.013%
7,Cc1noc(C)c1S(=O)(=O)Nc1ccc2c(c1)CC(=O)N([C@@H](C)CO)C[C@@H](C)[C@H](CN(C)C)O2,-0.289%
8,C[C@H]1CN([C@@H](C)CO)S(=O)(=O)c2ccc(C#Cc3ccncc3)cc2O[C@@H]1CN(C)C(=O)Nc1ccc2c(c1)OCO2,0.074%
9,CCN(C[C@H]1N[C@@](CC)(C(=O)OC)[C@H]2C(=O)N(C)C(=O)[C@@H]12)C(=O)Nc1ccc(F)cc1,-0.067%
10,C[C@]12CCC(=O)C=C1C=CC1C2CC[C@@]2(C)C1CC[C@@]21CCC(=O)O1 (stereo not given in full),43.7% (active)
11,COc1cccc(/C=C2/SC(=S)N(CC(=O)NC3C=CS(=O)(=O)C3)C2=O)c1 (stereo not given),-0.111%
12,CC(C)NC(=O)N1[C@@H]2c3ccc(-c4ccc(F)cc4)c(=O)n3C[C@@H]2[C@@H](CO)[C@@H]1C(=O)N1CCOCC1,-0.32%
13,Cc1cc(NC(=O)CCC(=O)N(CC(=O)NCC2CCCO2)c2ccccc2)no1 (stereo not given),0.811%
14,COc1cccc(/C=N/Nc2ccc(S(=O)(=O)Nc3ccccc3C(=O)O)cc2[N+](=O)[O-])c1O,0.209%
15,Cc1ccccc1-c1ccc2c(c1)O[C@H](CN(C)C)[C@H](C)CN([C@@H](C)CO)S2(=O)=O,0.074%
16,Cc1ccc(NC(=O)C(=O)NCc2ccc(/C=N/NC(=O)c3c(C)nc4cc(C)ccn34)o2)cc1,2.68% (active)
17,CCN(CC)S(=O)(=O)c1ccc(Cl)c(C(=O)NCCN2CCOCC2)c1,-0.116%
18,Cc1ccc(S(=O)(=O)N[C@H]2CC[C@H](CC(=O)O)O[C@H]2CO)cc1,0.52%
19,O=C(N/N=C/c1c[nH]c2ccccc12)c1cc2ccccc2o1,2.21% (active)
20,C[C@@H]1CCCCO[C@H](CN(C)C(=O)Nc2ccc(C(F)(F)F)cc2)[C@@H](C)CN([C@@H](C)CO)C(=O)c2cc(NC(=O)Nc3cccc4ccccc34)ccc2O1,-0.177%

row,Structure (SMILES),"activity (Tm shift, normalised)"
1,CCc1nc2ccccc2c(C(=O)NCc2ccc(OC)cc2)c1C,43.4% (active)
2,CCN(CC)S(=O)(=O)c1ccc(N2CCCC2)c(NS(=O)(=O)c2cccs2)c1,-0.637%
3,CC(C)c1nc2sc3c(c2c(=O)n1N)CC(C)(C)OC3,42.9% (active)
4,COc1ccc(CCN2C(=O)[C@@]3(Cc4ccccc42)c2ccccc2C(=O)N(Cc2ccccc2C(F)(F)F)[C@H]3c2ccc(CO)cc2)cc1,-0.145%
5,Nc1nonc1-n1nnc(C(=O)N/N=C/c2c[nH]c3ccccc23)c1-c1ccccc1,0.702%
6,O=C(Nc1ccccc1F)N1[C@H](CO)[C@H]2c3ccccc3NC[C@H]21,1.7% (active)
7,CC(C)NC(=O)N[C@H]1CC[C@H](CC(=O)N2CCCCC2)O[C@@H]1CO,0.022%
8,O=C(Cc1ccncc1)N[C@@H]1CC[C@H](CCn2cc(-c3ccccc3F)nn2)O[C@H]1CO,0.128%
9,COc1cc(C=NNC(=O)c2cccnc2)ccc1OC(=O)c1ccccc1F,-0.02%
10,COCC(=O)Nc1ccc2c(c1)OC[C@H](C)N(Cc1ccccc1)C[C@H](C)[C@@H](OC)CN(C)C2=O,-0.276%
11,CCCC(=O)Nc1ccc2c(c1)C(=O)N(C)C[C@H](OC)[C@@H](C)CN[C@H](C)CO2,-0.019%
12,CC[N+]1(CC)CC2=Cc3ccccc3CC2C1 (stereo not given),43.3% (active)
13,CCCSc1ccc([C@H]2N[C@@](Cc3ccccc3)(C(=O)OC)[C@H]3C(=O)N(C)C(=O)[C@@H]23)cc1,0.041%
14,O=C(CSc1ccccc1)Nc1ccc(C(=O)Nc2cccc(O)c2)cc1,42.3%
15,O=C(NCC[C@@H]1CC[C@H](NC(=O)C2CC2)[C@H](CO)O1)c1cnccn1,0.118%
16,CS(=O)(=O)N1[C@H](C#N)[C@H](c2ccccc2-c2ccc(F)cc2)[C@@H]1CO,0.124%
17,COc1ccccc1C1CCN(c2ccc([N+](=O)[O-])cn2)CC1,0.136%
18,CCCC(=O)Nc1ccc2c(c1)OC[C@H](C)N(CCC(F)(F)F)C[C@@H](C)[C@H](OC)CN(C)C2=O,-0.05%
19,C=CCc1ccccc1OCC(O)CN1CCN(CCO)CC1 (stereo not given),-0.051%
20,CC1(Cc2cccc(C#N)c2)C(=O)Nc2ccc(-c3cccc(C(F)(F)F)c3)cc21 (stereo not given),0.505%
